Test results published in PubChem BioAssay AID1508600 (Functional Genomics Laboratory (NCATS/FGL), 2020).
The campaign covered roughly 53,000 sequences. About 3,700 (7%) were called active. This is one part of a sample in which actives are shown more often than they occur.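 The calls were made as follows: active = gene knockdowns whose robust z-score for IL-1 alpha signal is at least 2 or at most -2, so actives lie on both sides; inactive = the rest.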

Experiment: Components of the Cytosolic LPS Sensing Pathway: Gene Identification via Genome-wide siRNA Screen;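 also: robust z of the log signal after scaling to non-targeting control siRNA wells of the plate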
Conditions: RAW264.7 macrophages, IL-1a HTRF, actives lie on both sides, screened at 100 nM (by protocol), cells primed 5 h with Pam3CSK4 first
Outline: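 Using IL-1a HTRF as read-out, the screen measured release from RAW264.7 cells after 48h siRNA knockdown (100 nM), 5 h Pam3CSK4 priming and 24 h cytosolic LipidA. Values were expressed relative to negative-control wells as robust z-scores.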
With GCUCCGUGUUGACUCAAAATT against Foxg1 the z-score was 2.46 (active). For GGACCUGUUUUGGAAAUAUTT against Jchain, the z-score was -0.613 (inactive). With GGCAGACAGAGGGUAAAAATT against Slc24a1 the z-score was -0.956 (inactive). With CCAGAUGGAAAGCGAAAAATT against Thra the z-score was -0.27 (inactive). With GGCCAAGAGAAUCUAAAGATT against Strn4 the z-score was -0.338 (inactive). With GGUAGAGGAUGCGAUGCUGTT against Msi2 the z-score was 4.61 (active). With GGGUAUAUUUCCUUCCAGCTT against Dock4 the z-score was -0.105 (inactive). In the case of GCAGCAGUGCUUACUUAACTT against Ccdc25, the z-score is reported as 0.212 (inactive). With GGACUAUGCCAAUGUCAGATT against Zfp763 the z-score was 0.0585 (inactive). In the case of GGCUCAGAUCAGAACUACGTT against Inpp4a, the z-score is reported as -0.129 (inactive). In the case of CCUUAAUUGGGUUGAAUUCTT against Olfr878, the z-score is reported as 2.44 (active). With GGUGAUCUAGAAACAACCCTT against Tmco5 the z-score was 0.243 (inactive). For “GGAGUUUAUGAGGAACUCGTT against Zwint”, the z-score was -0.0598 (inactive). With GCCUGAGAUCGUGAACACUTT against Ccdc159 the z-score was -0.0179 (inactive). For GGUUGUUACCUUACUGUACTT against Olfr532, the z-score was 0.952 (inactive). For GGCCGUGAUGCUAGAGAACTT against Zfp661, the z-score was 0.131 (inactive). In the case of CCUUAGGAUCGUCUUAUUATT against Zic2, the z-score is reported as 0.619 (inactive). In the case of “GCUAAGUCGGAUGAUAGAATT against Ttc16”, the z-score is reported as -0.742 (inactive). In the case of GCUGAACUGUCUCAGCUCATT against Tmem81, the z-score is reported as 2.06 (active). In the case of GGGCAGGUUGUCUUUCUACTT against Plpp1, the z-score is reported as 0.997 (inactive). In the case of GGAAAAAUGACUGAUCUCUTT against Unc5c, the z-score is reported as -0.0354 (inactive). With GAUGUACGAUCUGGUGGUGTT against Exosc6 the z-score was 2.73 (active). For GGCGAAAAGCCGUUCCAUUTT against E430018J23Rik, the z-score was 0.664 (inactive). In the case of GGUGGUCUGAGAAAUACUCTT against Czib, the z-score is reported as 2.06 (active). With CGAGCAUUCACCGUACGUATT against Id4 the z-score was 0.0542 (inactive). With “GGGACAAUACAUUGAUAGCTT against Vmn1r206” the z-score was -0.625 (inactive). In the case of GGCCUUCAGUCAAGCAUCATT against Myom1, the z-score is reported as 0.906 (inactive). In the case of GGCCCAAGAUUUCAAUUAGTT against 9130230L23Rik, the z-score is reported as -0.0833 (inactive). In the case of GCAUCGUGUGCAAGAUCCUTT against Atp4b, the z-score is reported as 2.74 (active). In the case of “GCACUGGACCAAAGAACGGTT against Cercam”, the z-score is reported as 1.14 (inactive). For GGAAAUGAAGCAUCUGUAUTT against Txnip, the z-score was -2.3 (active). For GGAGAGCAGAUGUGAUUCUTT against Mrm2, the z-score was -0.561 (inactive). In the case of CGGUCUUUAUACACAUAUATT against Wnt7a, the z-score is reported as -0.0297 (inactive). In the case of GGACUACCAAUACGAACUGTT against Il23a, the z-score is reported as 2.22 (active). For GGGAGACAAUCGUUUUAGCTT against Tgfbi, the z-score was 0.698 (inactive). With GGAGAUAAUCCUGAAUGGCTT against Hsd3b6 the z-score was -1.18 (inactive). In the case of GGAGUAGCUGUUCUAAUUGTT against Scamp5, the z-score is reported as -1.65 (inactive). For GGACUCCUACAUGAUUGCUTT against Slc52a2, the z-score was -0.362 (inactive). In the case of GGACAUUGCCCACAUGACCTT against Rnf227, the z-score is reported as -0.15 (inactive). For GGGAUUGUAACAGCAUCCCTT against Epha6, the z-score was 0.594 (inactive). With GGAUACGAUUGAACGGCUGTT against Rac3 the z-score was -0.566 (inactive). In the case of GGAUAAGUGGUCUGCACUATT against Ube2c, the z-score is reported as -0.412 (inactive). For GGACCUGAGUUAGGAGAAUTT against Zfp105, the z-score was -2.06 (active). In the case of CCUGUAAGGUCUCUAGCAUTT against Exosc1, the z-score is reported as 1.53 (inactive). In the case of GGACAAGAAUAAGUACAACTT against Rpl5, the z-score is reported as -0.918 (inactive). In the case of GCUGUUUCCCAGAGAAGAATT against Defb2, the z-score is reported as -0.814 (inactive). For GGCUGUGAAGAACUGGCAGTT against Rnaseh2a, the z-score was 1.85 (inactive). In the case of GCACAAUGGUGUUAAGUCATT against Ado, the z-score is reported as 2.3 (active). In the case of CCUUGAUACCUUUCCAUGUTT against 9130008F23Rik, the z-score is reported as -0.68 (inactive). With CCUACAGCCACCUAAUAGATT against Olfr1196 the z-score was -0.346 (inactive). With CCGCUUUUCAUAACACGAATT against Obp2a the z-score was 0.037 (inactive). With GGGCCAAACCCAGAACUAUTT against Sema4g the z-score was 1.5 (inactive). In the case of GCGGGAGCUUAGCUUUUAUTT against G6pc3, the z-score is reported as 3.33 (active). For GGAAAGCAAUGCAUUACAATT against Zbtb6, the z-score was 0.149 (inactive). In the case of CGCGGAAACUCUCCACUUATT against Psme4, the z-score is reported as -1.18 (inactive). For GCGUGGUUUCUGAAUACAUTT against Nt5e, the z-score was 6.67 (active). With GGCUUUUGGUCUGAGAUGCTT against Snf8 the z-score was -2.04 (active). In the case of GGAGAUAAUCCUUGUCACGTT against Whamm, the z-score is reported as 0.592 (inactive). In the case of GGACAAGGAGUAUUAUGUGTT against Nrxn3, the z-score is reported as -0.372 (inactive). With GGUUUUACAUUCUGUGUUUTT against Spata9 the z-score was -0.898 (inactive). In the case of CGAGAUGAAAUAUACAGAUTT against Trat1, the z-score is reported as 1.12 (inactive). In the case of GGGCAAACUCUAUAAUCAGTT against BC023105, the z-score is reported as 0.337 (inactive). In the case of GCCUUACAAUUUGUUCUACTT against Dsc1, the z-score is reported as 1 (inactive). With CCUAAACCCAUUCCAGUCUTT against Dpm3 the z-score was 0.104 (inactive). For GGUAUCAUUUACUUUGAACTT against Gtf2f2, the z-score was -0.0825 (inactive). With GGUUGUGCAACACAGCUCUTT against Olfr218 the z-score was -2.31 (active). With GCUAGGAUUUCAGCAUAUATT against Adra1a the z-score was 0.29 (inactive). In the case of GCCUACGUGAAAUCUCACATT against Mycl, the z-score is reported as 0.147 (inactive). In the case of GGAACUCCACUUUCUUUUUTT against Ripply3, the z-score is reported as 2.27 (active).
